About 55 (0.02%) of roughly 340,000 compounds were called active.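 Rule for the calls: active = phage lysis inhibition, versus mean bacterial control, above a set limit; inconclusive = no clear call, values can overlap the other calls; inactive = the rest.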 The list is a sample of the results. Results with a measured potency or affinity are listed apart.
Assay: inhibition of K1F phage lysis, E. coli UTI89, bacterial capsule biogenesis inhibitors, alamar blue (AID 488966);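 note: capsule biogenesis inhibitors block K1F phage lysis so surviving cells raise fluorescence; higher fluorescence means more inhibition of phage lysis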
Settings: 2 h; inhibition: at 100 µM, stronger effect = higher value unless noted; series mostly up to 300 µM; inhibition of phage lysis: at the top concentration

inhibition, inactive:
COc1cc(C2C(C#N)=C(N)Oc3n[nH]c(-c4ccncc4)c32)cc(OC)c1OC (configuration not stated) 1.19%, Clc1ccc(-c2ccc(/C=N/Nc3nncc(-c4ccccc4)n3)o2)cc1 0.65%, Cc1cccc2c1nc(-c1ccccc1)n1nnnc21 -2.7%, COc1cc(C2NC(=S)NC3=C2CCc2ccccc23)cc(OC)c1OC (configuration not stated) 0.64% [at 50 µM, stronger effect = higher value], CCOc1cc(C2NC(=O)c3ccccc3O2)ccc1OC(C)C (configuration not stated) 2.06%, COc1ccc(C(=O)OCC(=O)NC(C)CCc2ccccc2)cc1OC (configuration not stated) -0.14%, C=CCN1C(=O)CN=C1Nc1cc(C)cc(C)c1 -1.02%, Cc1cc(C)n(CC(=O)NCc2ccccc2)c(=O)c1C#N 0.26%, O=C(Cn1cnc(S(=O)(=O)N2CCCC2)c1)Nc1ccccc1 0.25%, Cc1cc(OC(=O)c2cccs2)ccc1C(C)C -0.04%, O=c1[nH]c2ccccc2c2ccc(Cl)cc12 -0.77%, Cc1ccc(CC(NC(=O)c2ccccc2)C(=O)NC(CC(C)C)C(=O)O)cc1 (configuration not stated) 0.84%, COc1ccc(C(CNC(=O)c2cncc(Br)c2)N(C)C)cc1 (configuration not stated) -0.11%, COc1ccccc1NC(=O)CN1C(=O)C(C)Oc2ccccc21 (configuration not stated) -1.62%, Cc1noc(/C=C/c2ccccn2)c1[N+](=O)[O-] 0.12%, Cc1noc(/C=C/c2ccco2)c1S(=O)(=O)N1CCC(C(=O)NCc2ccco2)CC1 0.57%, O=C(Oc1coc(CSc2nnc(NC(=O)C3CC3)s2)cc1=O)c1ccccc1 4.85%, CN(C)CCN(C(=O)c1ccc2c(c1)OCCO2)c1nc2ccc(Cl)cc2s1 3.17% [at 50 µM, stronger effect = higher value], Cc1nc(N2CCN(C(=O)c3ccco3)CC2)c2oc3ccccc3c2n1 1.22%, CCN(CC)c1ccc(NC(=O)c2ccc3c(c2)OCO3)cc1 2.01%, O=C(NCc1cc([N+](=O)[O-])ccc1O)c1cccnc1Sc1ccc(Cl)cc1 7.97%, O=C(Nc1ccc(Cl)c(S(=O)(=O)N2CCOCC2)c1)[C@@H]1CCCN1C(=O)c1cccs1 0.43% [at 50 µM, stronger effect = higher value], N=C(N)c1ccc(O)cc1 -1.49%, Cc1cccc(OCC(=O)Nc2ccc(C(=O)Nc3ccccc3C(=O)O)cc2)c1C 1.06% [at 50 µM, stronger effect = higher value], Cc1ccc(C(=O)ONc2ccc(N=NC(=O)c3ccccc3O)cc2)cc1 -1.4%, CCN(CC)c1ccc(C(=C2C=CC(=[N+](CC)CC)C=C2)c2ccc(S(=O)(=O)O)cc2S(=O)(=O)[O-])cc1 -0.79% [at 50 µM, stronger effect = higher value], Cc1ccccc1NC(=O)NCCCN1CCN(C)CC1 -0.845% [at 50 µM, stronger effect = higher value], CC(C)N(Cc1ccccc1)C(=O)CN1C(=O)NC2(CCCC2)C1=O 1.04% [at 50 µM, stronger effect = higher value], CCC1(CC)C(=O)NC(=O)NC1=NCCc1c[nH]c2ccccc12 8.91%, O=C1CCCN1C(=O)CSc1ccc2ccccc2n1 0.65% [at 50 µM, stronger effect = higher value], O=C(c1cc2ccccc2o1)N1CCN(c2ccccn2)CC1 0.07%, Cc1ccc(C(C)(C)C)cc1S(=O)(=O)Nc1cccc(C(=O)N2CCN(c3ccccn3)CC2)c1 -1.06% [at 50 µM, stronger effect = higher value], CC1Cc2ccccc2N1C(=O)COC(=O)CSc1ccc(F)cc1 (configuration not stated) 0.27% [at 50 µM, stronger effect = higher value], CN(C)C1=NC[C@H](Cc2ccccc2)N1CC1CCCC1 6.41%, Cc1ccccc1NC(=O)CCN1CCN(C)CC1 -0.19%, Cc1c(NC(=S)NC(=O)c2cccc([N+](=O)[O-])c2)c(=O)n(-c2ccccc2)n1C -0.17%, CCOC(=O)C(Cc1ccc(O)cc1)NC(=O)CNC(=O)C(CC(C)C)NC(=O)OC(C)(C)C (configuration not stated) 4.94%, N=c1n(CCN2CCCCC2)c2ccccc2n1CC(O)c1ccc(Cl)c(Cl)c1 (configuration not stated) -4.43%, COc1ccc(C(=O)Nc2ccc3c(c2)nc(CCNC(C)=O)n3C)cc1 5.13%, Cc1ccc(C)c(S(=O)(=O)N2CCCCC2CCNC(=O)C(=O)NCc2ccccc2)c1 (configuration not stated) 0.87% [at 50 µM, stronger effect = higher value], COc1cc(/C=N/N=C(N)N)ccc1OCc1ccc(Cl)cc1 1.12%, CC1=C(C(=O)OCC(C)C)C23C(=O)c4ccccc4C2(O1)OC(N)=C3C#N (configuration not stated) 0.06%, Cc1ccccc1CN1CCN(CCCc2ccccc2)C(CCO)C1 (configuration not stated) 0.26%, CC(C)C(NC(=O)c1ccccc1F)C(=O)OCC(=O)c1ccc(F)cc1 (configuration not stated) -0.86%, Cc1ccc(NC(=O)CN(C)C(=O)Cn2nnc(-c3ccccc3C)n2)cc1 -2.28%, COc1cc(OC)c(OC)cc1CN(C)CC1CCCN(CCc2ccccc2F)C1 (configuration not stated) 0.88%, CCOC(=O)c1ccc2[nH]c3c(c2c1)CCCC3 0.13%, COC(=O)Nc1nc(Sc2ncc(C(F)(F)F)cc2Cl)n[nH]1 1.11%, CCOC(=O)C1CCCN(c2c(NCCCN(C)Cc3ccccc3)c(=O)c2=O)C1 (configuration not stated) 2.34%, COc1ccc(NC(=O)CN(C)C(=O)c2ccccc2OCC(=O)Nc2cccc(C(F)(F)F)c2)cc1 1.88% [at 50 µM, stronger effect = higher value]

Inhibition of phage lysis, inactive:
Cc1ccc(Sc2ncccc2C(=O)NCc2cc([N+](=O)[O-])ccc2O)c(C)c1 5.51%, Cc1ccc(Sc2ncccc2C(=O)NCc2cc([N+](=O)[O-])ccc2O)cc1C 7.85%

— PubChem BioAssay AID488966 (Southern Research Specialized Biocontainment Screening …, 2010)
